Screens as filed in PubChem BioAssay.
LASV entry inh: inhibitors of Lassa virus binding or cell entry; Lassa virus pseudotype entry inhibition, cell reporter; Potency, µM (top dose mostly 37.9 µM), hits mostly inhibitors; 300,000 compounds, 1.2% hits; AID 540256; calls by dose curve; tested in HEK293 cells; note: nearly all actives have a fitted effect of over 50% in size
HCMV inh: human cytomegalovirus inhibition; 410,000 compounds, 4.5% hits; activity change, negative = inhibition, % at 57.5 µM; HFF cells, HCMV-luciferase reporter, 72 h; active compounds read low; in the data active = activity change below about -60%; inconclusive = no clear call, values can overlap the other calls; inactive = above about -39%
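After 16 h attachment at 37C, HFF cells received test compound and HCMV-luciferase (1 PFU/cell); reporter luminescence read 72 h later, data normalized against buffer-only and known inhibitor Salinomycin.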
MARV entry inh: blocks Marburg virus binding to or entry into cells; Marburg virus pseudotyped entry inhibition, cell reporter; Potency, µM (series often up to 37.8 µM), hits mostly inhibitors; 300,000 compounds, 1.8% hits; AID 540276; calls by dose curve; tested in HEK293 cells
HCV inhibitor: HCV inhibition; Huh7.5.1 HCVcc-Cre infection, luciferase reporter, 44 h; Potency, µM (series often up to 41.8 µM), actives largely listed as inhibitors; 340,000 compounds, 3.4% hits; AID 651820; active = well fitted inhibition curve with a large enough effect; inconclusive = small, poorly fitted or top-dose-only effect, or another doubt; inactive = no such curve, though single readings can be large or run the other way
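Cells (1,000/well) were plated 4 h before compound, then infected with HCVcc-Cre virus (~0.5 moi). After 44 h further culture, infection was read as luciferase luminescence following a 15 min substrate incubation at room temperature.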
FMDV inh: antivirals against foot and mouth disease virus. FMDV antiviral cell-based qHTS. Potency, µM (highest dose often 57.9 µM), most hits filed as inhibitors. 410,000 compounds, 1.2% hits; calls by dose curve; tested in HEK293T cells; note: read-out not given here; nearly all actives have a fitted effect of over 45% in size
A number is an active result; n = inactive; u = inconclusive; x = no result shown; ! = a repeat was not active. Hits are enriched below; roughly 7.9% of the tested compounds scored in any of these assays.

SMILES	LASV entry inh	HCMV inh	MARV entry inh	HCV inhibitor	FMDV inh
COC(=O)C(Nc1cc(OC)ccc1OC)(c1ccc(F)cc1)C(Nc1cc(OC)ccc1OC)c1ccc(Br)cc1 (stereo not given)	x	n	x	x	x
CCc1nc2ccc(C(=O)N3CCN(CC)CC3)cc2nc1CC	x	n	x	n	n
O=C(NCC(c1cccs1)N1CCOCC1)c1cn(-c2ccccc2)nc1-c1ccccc1 (stereo not given)	n	n	13µM	u	n
O=C(CCl)Nc1ccc(N=Nc2ccccc2)cc1	u	n	u	n	n
O=C(Cn1cnc2c(oc3nc4c(cc32)CCCC4)c1=O)Nc1ccccc1	x	n	x	n	n
CC(NC(=O)CSC1=NCCS1)c1ccccc1 (stereo not given)	n	-76.0	n	n	n
C=C(C)[C@@H]1CC=C(CN2CCN(Cc3ccccc3)CC2)CC1	u	n	10µM	n	n
C=CCCC(=O)N[C@H]1CC[C@@]23CCCN2C(=O)CCC[C@H]3[C@H]1Cc1ccccc1	x	n	x	x	x
O=[N+]([O-])c1ccccc1-c1cc(-c2ccccc2)cc(-c2ccccc2)[n+]1Cc1ccccc1Cl	x	-97	x	3.5µM	u
CC(=O)N1CC(=O)N2[C@@H](CO)[C@@H](c3ccc(Br)cc3)[C@@H]2C1	x	n	x	x	x
CN(CC(=O)Nc1cccc(S(=O)(=O)NC2=NCCCCC2)c1)Cc1ccc(C(C)(C)C)cc1	u	n	u	u	n
CCOc1cccc2cc(S(=O)(=O)c3ccccc3F)c(=O)oc12	n	n	n	x	n
O=C(NCC1CCCN(Cc2ccccc2F)C1)c1cccc(C(F)(F)F)c1 (stereo not given)	n	u	u	11.2µM	n
O=C(N[C@H](c1ccccc1)C1CCCC=C1c1ccccc1)C(F)(F)F (stereo not given in full)	x	x	n	x	x
COc1cc(CN2CC(=O)N(c3ccc(C)cc3)C2=S)cc(OC)c1OC	n	n	u	u	n
CC(OC(=O)c1cccc(NS(C)(=O)=O)c1)C(=O)Nc1ccc2c(c1)OCO2 (stereo not given)	n	n	n	7.08µM	u
c1ccc(CCNc2nc(-c3ccncc3)nc3ccccc23)cc1	u	-71	u	13µM	u
C=CC[n+]1c(-c2ccc(OC)c(OC)c2)csc1NNC(=O)Nc1ccccc1	10µM	u	u	4µM	x
CCOc1ccc(N2CC(C(=O)Nc3ccc4c(c3)OCCO4)CC2=O)cc1 (stereo not given)	n	n	n	n	u
Cc1ccc(C)c(NC(=O)CSc2ncc3c(n2)-c2ccc(Cl)cc2N(C)S3(=O)=O)c1	n	n	x	x	n
COc1cc(OC)cc(C(=O)NNC(=O)c2ccc3ccccc3n2)c1	u	-75	u	u	n
O=C(O)CCC(=O)NNC(=O)COc1ccc(Cl)cc1Cl	n	-78.6	n	n	n
Cc1ccc2nc(CN3CCN(C(=O)Nc4cccc(C)c4C)CC3)oc2c1	n	n	x	x	n
COc1ccc(-n2ccn(Cc3ccccc3Cl)c(=O)c2=O)cc1OC	n	n	x	x	n
O=C(CCn1cnc2ccccc2c1=O)Nc1ccc(Cl)c(Cl)c1	n	-74	n	n	n
SMILES	LASV entry inh	HCMV inh	MARV entry inh	HCV inhibitor	FMDV inh
COc1ccc(Cc2nc3ccc(C(=O)NCCCN4CCN(C)CC4)cc3o2)cc1	u	n	x	x	u
FC(F)(F)c1cccc(N2CCN(C(=S)NC3CCCC3)CC2)c1	n	n	u	32µM	20µM
CC(C(=O)Nc1ccc(F)cc1Cl)N(C)CCOc1ccccc1 (stereo not given)	u	-61.3	u	n	n
COc1ccccc1CNC(=O)c1cnc(N(C)C)nc1	n	n	x	x	n
Cc1cccn2c(=O)cc(COc3cccc(NC(=O)COc4ccc(F)cc4)c3)nc12	n	-90.4	x	x	u
CCOc1ccc(C(=O)Nc2ccc3c(c2)OCO3)cc1OCC	n	n	n	5.62µM	n
Cc1cc(O)cc(O)c1C(=O)OC1(C)C(=O)C=C2C=C(C=CC(=O)O)OC=C2C1=O (stereo not given)	u	x	n	x	x
Cc1ncsc1CCOC(=O)c1ccc(N2CCOCC2)c([N+](=O)[O-])c1	x	-61	x	n	n
COc1ccc(-c2ocnc2C(=O)NCc2nn(-c3ccccc3)nc2C)cc1	x	u	x	2.51µM	n
COC1CCC(C2CC(=O)C3=C(CCCC3)O2)CC1 (stereo not given)	x	x	n	x	x
CN(C)CCCC1(c2ccc(F)cc2)OCc2cc(C#N)ccc21 (stereo not given)	u	n	16µM!	u	n
COc1cc(C(=O)NN=C2c3ccccc3-c3ccccc32)cc(OC)c1OC	x	-88	x	x	x
COc1cccc(C(=O)N/N=C(/c2ccccc2)c2ccccn2)c1	u	-102	u	u	u
